Rows were chosen to be rich in hits. Some 2.9% of all compounds tested hit in one or more screens of this group.
Nrf2 block: Nrf2 qHTS screen for inhibitors | A549 ARE-Fluc reporter, luciferase luminescence, 18-24 h | Potency, µM (titrated, usually from 46 µM), without a hit: at the top dose activity change, negative = inhibition, actives largely listed as inhibitors | actives 2.1% (n = 360,000); also: % is scaled to controls: 0 for no effect and ±100 for the full control effect; nearly all actives have a fitted effect of over 60% in size
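Nrf2 function is reported as luminescence of an ARE-controlled luciferase in A549 cells. Compounds were tested at several concentrations, and a CellTiter-Fluor read on the same wells flagged cytotoxicity.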
ATXN2 expr inh: Primary qHTS for Inhibitors of ATXN expression. HEK-293 ATXN2-luciferase reporter, luminescence, 24 h. Potency, µM (series often up to 57 µM), inactives show at the highest dose activity change, negative = inhibition, most hits filed as inhibitors. actives 0.72% (n = 360,000). AID 1745845, 2022; also: % is scaled to controls: 0 for no effect and ±100 for the full control effect; nearly all actives have a fitted effect of over 55% in size
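qHTS (up to 57 uM final) was run with 24 h compound exposure of reporter cells at 37 °C. Each well was multiplexed: SteadyGlo luminescence measured ATXN2-luciferase expression after a fluorogenic Gly-Phe-AFC viability readout (25 uM final).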
A549 viability: Nrf2 qHTS screen for inhibitors: counterscreen for cytotoxicity; A549 ARE-Fluc cells, CellTiter-Fluor viability, 18-24 h; actives 0.16% (n = 390,000); Potency, µM (highest dose often 46 µM), for inactives: at the highest dose activity change, negative = cytotoxicity, most hits filed as inhibitors; also: % is scaled to controls: 0 for no effect and ±100 for the full control effect
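A549 ARE-Fluc cells in 5% FBS OPTI-MEM, 5000 cells/well, rested 2 h then exposed to compounds in concentration-response for 18-24 h at 37 °C. Viability by CellTiter-Fluor fluorescence (Ex 405/Em 525) after 30 min; luciferase luminescence (BugLite, 15 min, RT) read afterwards.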
ATXN viability: Viability Counterscreen for Primary qHTS for Inhibitors of ATXN expression; S2 cells (HEK-293 line with an ATXN2-luciferase reporter) viability, CellTiter-Fluor protease fluorescence, 24 h; Potency, µM (series often up to 56.7 µM), actives largely listed as cytotoxic; actives 0.49% (n = 400,000); AID 651635, 2014; also: nearly all actives have a fitted effect of over 40% in size
Nrf2 activator: qHTS of Nrf2 Activators | AREc32 ARE-luciferase reporter (MCF7-derived line), luminescence, 24 h | Potency, µM (highest dose often 46.1 µM), for inactives: at the highest dose activation, usual class: activators | actives 0.31% (n = 410,000) | AID 624171, 2012; also: % of control where 0% means no effect; nearly all actives have a fitted effect of over 65% in size
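AREc32 cells carrying an ARE-driven firefly luciferase reporter were seeded at 1000 cells/well in OPTI-MEM with 5% FBS, then exposed to compound for 24 hr at 37 deg C. Luminescence was read with Steady-Glo after 30 min at RT.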
The depositor's hits bear a star; i = inactive; ? = inconclusive; · = no result shown; [ ] = dose if it differs, or a comment. Calls follow the shape of the dose curve; as a rule, active = well fitted curve in the direction sought with a large enough effect; inconclusive = small, poorly fitted or top-dose-only effect, or another doubt; inactive = no such curve, though single readings can be large; an effect the other way counts as inactive or inconclusive. Potency is read from the fitted curve at half-maximal effect.

SMILES	Nrf2 block	ATXN2 expr inh	A549 viability	ATXN viability	Nrf2 activator
COC(=O)c1cc(CSc2nc3ccccc3c(=O)n2C)oc1C	18µM*	-20%	5%	i	3%
O=C(O)CCc1nc(-c2ccccc2)no1	-4%	-2%	-10%	i	0%
c1ccc(-c2nnc(N3CCN(c4ccccn4)CC3)c3ccccc23)cc1	18µM*	-26%	?	i	-2%
C[C@]12CCC(=O)C=C1[C@H](O)C[C@@H]1[C@@H]2[C@@H](O)C[C@@]2(C)[C@H]1CC[C@]2(O)C(=O)CO	7%	-9%	-1%	i	0%
CC(=O)NC(c1cccs1)c1cc(F)c2cccnc2c1O (stereo unspecified)	?	?	-7%	4µM*	-1%
CCCOc1ccc(C(=O)NNC(=S)NC(=O)c2cc(-c3ccc(Cl)cc3)nc3ccccc23)cc1	4.6µM*	-7%	-18%	?	1%
NC1=NC[C@H](Cc2ccc(O)cc2)N1CCc1cc(C(F)(F)F)cc(C(F)(F)F)c1	17%	9%	2%	i	5%
Cc1nn(C)c(=S)[nH]c1=S	-9%	0%	-2%	i	-1%
CCN(CC)CCCNC(=O)c1ccc2c(c1)N(Cc1c(F)cccc1Cl)C(=O)c1ccccc1S2	13%	20µM*	1%	i	-2%
O=S(=O)(/C=C/c1ccccc1)Oc1ccccc1	-15%	-6%	-5%	i	13µM*
Nn1c(SCc2ccc(Br)cc2)nnc1-c1ccccn1	22%	4%	7%	i	0%
O=[N+]([O-])c1cc(C(F)(F)F)ccc1N1CCN(S(=O)(=O)c2ccc3c(c2)CCCC3)CC1	15µM*	-24%	-19%	?	0%
COc1ccc(CC(=O)Nc2nc(-c3ccc(F)c(F)c3)cs2)cc1	?	?	-3%	i	4%
Cc1ccccc1NC(=S)N(Cc1ccccn1)Cc1ccccc1Cl	?	?	-7%	?	0%
CCOc1ccccc1NC(=O)c1nc2nc(C)cc(C(F)F)n2n1	·	·	1%	·	4%
CCN(CC)S(=O)(=O)c1cccc(NC(=O)c2ccc(-n3nc(C)cc3C)cc2)c1	18µM*	?	?	?	1%
CC(C)c1ccc(NC2CCCN(C(=O)CSc3nncn3C)C2)cc1 (stereo unspecified)	-14%	·	-5%	i	0%
N#Cc1cc2c(=O)n3ccccc3nc2n(CCCN2CCOCC2)c1=O	3%	-1%	14%	·	2%
COc1ccc(-c2nn(C)c3sc(C(=O)Nc4cc(OC)c(OC)c(OC)c4)cc23)cc1OC	23µM*	·	?	·	4%
COc1ccc(-c2nc3ccccc3o2)cc1NC(=O)Cc1ccc(Cl)cc1	2%	20%	-5%	i	0%
Cc1ccc(NC(=O)c2nc[nH]c2C(=O)N[C@@H](C)c2ccccc2)cc1	?	?	-5%	?	-2%
Cc1ccc(/C=N/Nc2ccc(C(=O)O)cc2)s1	?	0.95µM*	1%	i	-3%
NNC(=O)/C(=N/Nc1ccccc1)S(=O)(=O)c1ccc(Cl)cc1	-21%	14µM*	-14%	?	0%
Cc1ccc(OCCCC(=O)NC2CCCCC2)cc1	17%	-6%	17%	i	0%
CN1CCc2c(sc(NC(=O)c3ccco3)c2C(N)=O)C1	10%	11%	1%	i	2%
SMILES	Nrf2 block	ATXN2 expr inh	A549 viability	ATXN viability	Nrf2 activator
Cc1ccc(F)c(NC(=O)Nc2ccc3snnc3c2)c1	1%	12%	-3%	i	1%
Cc1cc(C(=O)N/N=C/c2ccc([N+](=O)[O-])s2)c2ccccc2n1	?	?	?	?	0%
O=S(=O)(c1ccc(SCCOc2ccc(Br)cc2)nc1)N1CCCC1	16µM*	-38%	3%	i	1%
Cc1ccc2oc(=O)c(/C=C(\O)c3ccco3)nc2c1	?	2%	-2%	i	?
O=S(=O)(NCCOc1ccccc1F)c1ccc(Cl)cc1F	11%	-18%	6%	i	0%
Cc1cccc(CSC(Nc2ccc(F)cc2)=C(C#N)C#N)c1	18µM*	?	-27%	i	20%
CC(C)(C)S(=O)N1Cc2cc(=O)n(Cc3ccccc3)c(CCO)c2[C@H]1CCO (stereo partly specified)	5%	?	11%	i	3%
Cc1nc(N2CCN(c3ccccn3)CC2)c2c(C)c(C(=O)Nc3ccccc3F)sc2n1	16µM*	-6%	-16%	i	0%
CC1(C)CC(=O)N(c2cc(Cl)cc(Cl)c2)C(=O)C1	-2%	-9%	-3%	i	0%
O=C(Cc1ccccc1)N/N=C/c1cccs1	5%	33%	0%	i	3%
Cn1c(=O)c2c(ncn2CC(=O)N/N=C/C(Br)=C/c2ccccc2)n(C)c1=O	7%	-14%	-5%	?	?
Cc1cc(C)c[n+](C2=C([O-])c3ccccc3C(=O)/C2=N\S(=O)(=O)c2cccs2)c1	21µM*	-4%	?	i	0%
CC1=NN(c2ccccc2)C(=O)/C1=C/C=C/C=C/N(C)C	?	?	10µM*	14µM*	4%
c1ccc(-n2ncc3c2ncn2nc(-c4ccco4)nc32)cc1	?	14%	-7%	i	10µM*
O=C(NCc1ccccc1)Nc1ncnc2c1C(c1ccccc1)c1c(ccc3ccccc13)O2 (stereo unspecified)	6%	·	1%	·	·
O=S(=O)(c1ccc2ccccc2c1)N1CCN(C(=S)Nc2ccccc2F)CC1	15µM*	-13%	-1%	i	0%
COc1ccc(C(C)=O)cc1CON=C1CSCc2ccccc21	·	·	·	i	6%
C=Cc1ccc(Cn2c(C(=O)O)c(CNCCc3ccccc3)c3ccc(C)cc32)cc1	?	?	?	22µM*	-3%
O=C(NC(NC(=O)c1ccccc1)c1cccc([N+](=O)[O-])c1)c1ccccc1	11%	6%	-2%	i	0%
COc1cccc(C(=O)Nc2nnc(-c3cccs3)o2)c1	-5%	?	-8%	28µM*	0%
O=c1oc2ccccc2nc1/C=C(O)/C=C\c1ccccc1	3%	7%	-9%	i	16µM*
